FLuc inh-1 = inhibitors of firefly (Photinus pyralis) luciferase; P08659; purified P. pyralis luciferase, luminescence, biochemical; Potency, µM (titrated, usually from 115 µM), hits mostly inhibitors; 2.5% of 76,000 active; also: % is scaled to controls: 0 for no effect and ±100 for the full control effect; nearly all actives have a fitted effect of over 65% in size
Target sequence (P08659 whole entry, looked up): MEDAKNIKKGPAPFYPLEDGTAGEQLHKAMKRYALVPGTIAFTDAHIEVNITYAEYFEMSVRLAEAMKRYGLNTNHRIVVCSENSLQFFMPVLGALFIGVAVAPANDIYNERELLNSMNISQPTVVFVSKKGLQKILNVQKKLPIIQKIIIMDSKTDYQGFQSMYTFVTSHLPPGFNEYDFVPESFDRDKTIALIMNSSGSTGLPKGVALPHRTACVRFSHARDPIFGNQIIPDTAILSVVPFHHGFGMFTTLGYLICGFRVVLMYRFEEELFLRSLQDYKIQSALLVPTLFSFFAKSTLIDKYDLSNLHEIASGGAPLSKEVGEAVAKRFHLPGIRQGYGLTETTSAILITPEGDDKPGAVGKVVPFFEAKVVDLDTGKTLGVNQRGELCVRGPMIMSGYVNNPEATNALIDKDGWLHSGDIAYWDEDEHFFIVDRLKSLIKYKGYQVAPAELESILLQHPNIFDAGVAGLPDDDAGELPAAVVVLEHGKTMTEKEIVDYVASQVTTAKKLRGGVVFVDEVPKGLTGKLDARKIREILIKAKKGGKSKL
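Purified 10nM P. pyralis luciferase with 10uM D-luciferin and 10uM ATP in 50mM Tris acetate pH 7.5, 10mM Mg acetate, 0.01% Tween-20, 0.05% BSA. qHTS titration; luminescence read by CCD imager.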
3T3 cytotox = cytotoxic compounds in NIH 3T3 cells. NIH 3T3 viability, CellTiter-Glo ATP luminescence, 48-72 h. Potency, µM (top dose mostly 96.7 µM), inactives show top-dose activity change, negative = cytotoxicity, actives largely listed as inhibitors. 4.3% of 94,000 active. AID 1345082; also: % is scaled to controls: 0 for no effect and ±100 for the full control effect; nearly all actives have a fitted effect of over 55% in size
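First NIH 3T3 cells are plated at 400 cells/well; next compound is pinned in; then plates incubate 48 or 72 hr at 37 °C; finally CellTiter-Glo is added and luminescence read after 10 min.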
hNpr1 antagonist = human Npr1 receptor antagonism; P16066; HEK293 hNpr1 GloSensor cGMP, ANP-stimulated luminescence; Potency, µM (titrated, usually from 46.3 µM), inactives show top-dose activity change, negative = inhibition, actives largely listed as inhibitors; 1.6% of 76,000 active; calls by dose curve; also: % is scaled to controls: 0 for no effect and ±100 for the full control effect; nearly all actives have a fitted effect of over 60% in size
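Compound pre-incubated 30 min at room temperature on GloSensor-loaded HEK293 cells stably carrying hNpr1 and the pGS-40F cGMP biosensor. Stimulation uses hNppA at 0.1 nM final; luminescence is taken at baseline and 20 min post-agonist.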
HEK293 tox = HEK 293 cell cytotoxicity; HEK 293 viability, ATP luminescence (CellTiter-Glo), 48-72 h; Potency, µM (doses to about 115 µM), without a hit: at the highest dose activity change, negative = cytotoxicity, hits mostly inhibitors; 6.6% of 94,000 active; AID 1345083; also: % is scaled to controls: 0 for no effect and ±100 for the full control effect; nearly all actives have a fitted effect of over 60% in size
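HEK 293 cells seeded at 250 cells/well were exposed to compound for 48 or 72 hr at 37 degree Celsius. Viability taken as ATP content by CellTiter-Glo luminescence.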
FLuc SDR -ATP = binders stabilizing firefly luciferase, without ATP; Purified FLuc-C-HiBiT, Nano-Glo HiBiT luminescence, no ATP; shares compounds with FLuc inh-1; 7.8% of 1,300 active; Potency, µM (highest dose often 32.7 µM), for the others: at the top dose activation (signal gain), usual class: activators; also: nearly all actives have a fitted effect of over 55% in size
FLuc SDR ATP = firefly luciferase binding stabilization, ATP added | shares compounds with FLuc inh-1 | purified FLuc-C-HiBiT + ATP, HiBiT complementation luminescence | Potency, µM (top dose mostly 32.7 µM), inactives show at the top dose activation (gain of signal), hits mostly activators | 8.7% of 1,300 active;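 also: signal reports ligand binding via conformational change of the enzyme rather than luciferase catalysis; % of control where 0% means no effect; nearly all actives have a fitted effect of over 55% in size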
FLuc inh-2 = blocks firefly luciferase enzymatic activity. Potency, µM (series often up to 32.7 µM), inactives show at the top dose activity change, negative = inhibition, hits mostly inhibitors. 42% of 1,300 active. purified FLuc-C-HiBiT enzyme, luciferin luminescence. shares compounds with FLuc inh-1; also: % is scaled to controls: 0 for no effect and ±100 for the full control effect; nearly all actives have a fitted effect of over 70% in size
An asterisk follows results filed as active; [ ] = remark or other dose. The list is not random: actives were taken first. Their share in the collection is about 11%. Unless noted, calls follow the shape of the dose curve; as a rule, active = well fitted curve in the direction sought with a large enough effect; inconclusive = small, poorly fitted or top-dose-only effect, or another doubt; inactive = no such curve, though single readings can be large; an effect the other way counts as inactive or inconclusive. Potency is read from the fitted curve at half-maximal effect.

What do the screens show for `O=C(c1cc2c(s1)CCC(C(=O)N1CCN(C3CCCCC3)CC1)C2)N1CCCCC1` (stereo unspecified)?
FLuc inh-1: inactive; 3T3 cytotox: inconclusive; hNpr1 antagonist: 1.9%; HEK293 tox: inconclusive

Results for COCCCNC(=O)c1ccc2oc(-c3cccnc3Cl)nc2c1 ?
3T3 cytotox: -23.3%; HEK293 tox: -27.8%

What do the screens show for `COc1ccc(-c2cc3c(=O)n(CCNC(=O)c4c(F)cccc4F)ccn3n2)cc1`?
FLuc inh-1: 3.98µM*; 3T3 cytotox: -26.3%; hNpr1 antagonist: -20.7%; HEK293 tox: -27.9%; FLuc SDR -ATP: inconclusive; FLuc SDR ATP: inconclusive; FLuc inh-2: 4.95µM*

Results for COc1cccc(NC(=O)Cn2c(N3CCN(c4ccccc4)CC3)nc(C)cc2=O)c1 ?
FLuc inh-1: inactive; 3T3 cytotox: inconclusive; hNpr1 antagonist: -0.3%; HEK293 tox: inconclusive

Results for CCOC(=O)c1ccc(NC(=O)c2nsc3ccccc23)cc1 ?
FLuc SDR -ATP: 26.1%; FLuc SDR ATP: 19.9%; FLuc inh-2: 3.51µM*

Results for O=C(NCc1ccc(C(F)(F)F)cc1)c1cc(Br)cn2ccnc12 ?
FLuc inh-1: inactive; 3T3 cytotox: -21.7%; hNpr1 antagonist: -16.0%; HEK293 tox: inconclusive

How did COc1ccc(CN2C(=O)[C@H](OC)[C@@H]2C2=CCN(C(=O)c3cccc(C#N)c3)CC2)cc1 do in these assays?
3T3 cytotox: -35.5%; HEK293 tox: -17.9%

Results for CC1=C[C@@H](CN(C)CCO)[C@H](C(C)C)C[C@H]1Cc1nnc(-c2ccccc2)o1 ?
FLuc inh-1: inactive; 3T3 cytotox: inconclusive; hNpr1 antagonist: -1.7%[70.6 µM]; HEK293 tox: inconclusive

Results for Cc1ccc(NC(=O)c2ccc3c(c2)N(C)C2CCCN2C3=O)cc1F (stereo unspecified) ?
FLuc inh-1: 1.26µM*; 3T3 cytotox: -14.8%; hNpr1 antagonist: inconclusive; HEK293 tox: inconclusive; FLuc SDR -ATP: 15.4%; FLuc SDR ATP: 4.42µM*; FLuc inh-2: 8.81µM*

What do the screens show for `O=C(Nc1ccccc1)c1nc2c(o1)CCN(Cc1ccc(F)cc1)CC2`?
FLuc inh-1: 8.91µM*; 3T3 cytotox: inconclusive; hNpr1 antagonist: 17.8µM*; HEK293 tox: inconclusive; FLuc SDR -ATP: 19.6%[49.3 µM]; FLuc SDR ATP: 16.6%[49.3 µM]; FLuc inh-2: inconclusive

What do the screens show for `COc1ccc(-c2nnc3ccc(Nc4cccc(OC)c4)nn23)nc1`?
FLuc inh-1: inactive; 3T3 cytotox: inconclusive; hNpr1 antagonist: -10.6%[70.6 µM]; HEK293 tox: inconclusive

Results for CC(NC(=O)C1CCN(C(=O)c2ncn3c2COC(c2ccccc2)C3)CC1)c1ccc(F)cc1 (stereo unspecified) ?
FLuc inh-1: 12.6µM*; 3T3 cytotox: 0.4%; hNpr1 antagonist: -7.6%; HEK293 tox: 4.8%; FLuc SDR -ATP: 13.3%; FLuc SDR ATP: inconclusive; FLuc inh-2: 4.95µM*

What do the screens show for `Cc1ccc(C2=NC3(CCN(C(=O)c4cccc(N(C)C)c4)CC3)ON2)cc1`?
FLuc inh-1: 14.1µM*; 3T3 cytotox: -23.7%; hNpr1 antagonist: -16.7%; HEK293 tox: -24.0%; FLuc SDR -ATP: 21.0%; FLuc SDR ATP: inconclusive; FLuc inh-2: inconclusive

Results for COCCOCC(=O)N1CCC2(CC1)C(OC)C(=O)N2c1cccc(F)c1 (stereo unspecified) ?
3T3 cytotox: inconclusive; HEK293 tox: -9.9%

What do the screens show for `CN(Cc1nccs1)c1ccc(-c2nc(-c3ccccc3F)no2)cn1`?
FLuc inh-1: 2.82µM*; 3T3 cytotox: -5.5%; hNpr1 antagonist: inconclusive; HEK293 tox: inconclusive; FLuc SDR -ATP: 14.9%; FLuc SDR ATP: 17.3%; FLuc inh-2: inconclusive

How did Cc1ccc(/C=C/c2nc3ccccc3n2S(=O)(=O)c2cccc(Cl)c2)cc1 do in these assays?
FLuc SDR -ATP: 0.556µM*; FLuc SDR ATP: 0.7µM*; FLuc inh-2: 0.124µM*

What do the screens show for `O=C(NCC1CCCCO1)c1ccc(OC2CCN(C(=O)C3CC3)CC2)cc1` (stereo unspecified)?
FLuc inh-1: inactive; 3T3 cytotox: inconclusive; hNpr1 antagonist: -3.1%; HEK293 tox: inconclusive

How did COCCOc1ccc(C(=O)N[C@@H]2CN(C(=O)Nc3ccc(OC(F)(F)F)cc3)CCC[C@H]2O)cc1 do in these assays?
FLuc inh-1: inactive; 3T3 cytotox: inconclusive; hNpr1 antagonist: -12.6%; HEK293 tox: inconclusive

How did COc1ccc(CCNC(=O)c2ccc3nnc(-c4ccc(OC(F)(F)F)cc4)n3c2)cc1 do in these assays?
3T3 cytotox: -8.1%; HEK293 tox: inconclusive

Results for O=C1CC2(CCN(C(=O)C3CCCN3[S+](=O)([O-])c3cccs3)CC2)Oc2ccccc2N1 (stereo unspecified) ?
3T3 cytotox: -22.3%; HEK293 tox: inconclusive

How did Cc1ccc(C(=O)O)cc1Nc1nc2ccccc2n2nnnc12 do in these assays?
FLuc SDR -ATP: 12.6%; FLuc SDR ATP: 11.2%; FLuc inh-2: inconclusive

What do the screens show for `Clc1ccc(-c2nc(-c3ccccn3)no2)cc1Cl`?
FLuc SDR -ATP: inconclusive; FLuc SDR ATP: inconclusive; FLuc inh-2: 5.56µM*

Results for O=C(c1cc(-c2ccc(F)cc2)nc2ccccc12)N1CCC(Cc2nncn2CC2CC2)CC1 ?
FLuc inh-1: 12.6µM*; 3T3 cytotox: inconclusive; hNpr1 antagonist: -21.2%; HEK293 tox: 44.7µM*; FLuc SDR -ATP: inconclusive; FLuc SDR ATP: 21.4%; FLuc inh-2: 8.81µM*

Results for Brc1ccccc1-c1nc(-c2ccccc2)no1 ?
FLuc SDR -ATP: 21.8%; FLuc SDR ATP: inconclusive; FLuc inh-2: 3.51µM*

What do the screens show for `O=C(NCc1cccc(Cl)c1)c1ccc2nnc(-c3ccc(OC(F)(F)F)cc3)n2c1`?
3T3 cytotox: -29.2%; HEK293 tox: inconclusive

How did O=C(Cc1ccccn1)NC1CCN(C(=O)c2ccc(-c3cccs3)cc2)CC1 do in these assays?
3T3 cytotox: -27.5%; HEK293 tox: inconclusive

How did CCCCn1c(=O)c(C(=O)N2CCN(C(=O)c3ccc(C)cc3)CC2)nc2cccnc21 do in these assays?
3T3 cytotox: inconclusive; HEK293 tox: -25.2%

Results for Cc1ccc(/C=C/c2nc3ccccc3[nH]2)cc1 ?
FLuc SDR -ATP: 0.394µM*; FLuc SDR ATP: 0.556µM*; FLuc inh-2: 0.0442µM*

Results for Cn1cccc1CN1CCC2(CC1)C(=NC1CCCC1)NC(=O)N2c1cc(F)cc(F)c1 ?
3T3 cytotox: inactive; HEK293 tox: inactive

Results for O=C(NC1CCN(c2cc(-c3ccccc3)[nH]n2)CC1)c1cccc(F)c1 ?
FLuc inh-1: inactive; 3T3 cytotox: inconclusive; hNpr1 antagonist: -5.1%; HEK293 tox: inconclusive

Assay outcomes deposited in PubChem by National Center for Advancing Translational Sciences (NCATS).
